# IL-2 act: qHTS of IL-2 Activators; IL-2 activation reporter assay, cell-based qHTS; stimulated with anti-CD3/CD4/CD28 beads; in transgenic mouse T cells; activation, % (series mostly up to about 46 µM); hit rate 0.065% among 360,000; in the data active means activation above about 50%; inconclusive means mostly about 30% to 49%; further: 0% is about no effect
#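 Readout is EGFP and DsRed signal by fluorescent plate cytometry after 18 h at 37 degrees C. Transgenic mouse T cells (750/well) received compound for 60 min before bead stimulation (anti-CD3, anti-CD4, anti-CD28); memory T cells served as non-tolerant control.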
# Giardia killer: Small Molecules that selectively kill Giardia lamblia: qHTS | Giardia lamblia trophozoite viability | activity change, % at 7.66 µM, hits read low | hit rate 0.15% among 340,000 | AID 540267, 2011; in the data active means activity change below about -80%; inconclusive means between about -30% and that limit;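 further: parasites exposed to compound for two days anaerobically before the ATP read; on the % scale 0 is the no-effect control and ±100 the full control effect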
#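 Killing of trophozoites was scored by loss of ATP luminescence after a 48 hrs anaerobic exposure to compounds at 37 deg C, using 100 cells per well.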
# mIDH1 inhibitor: qHTS for Inhibitors of mutant isocitrate dehydrogenase 1 (IDH1): qHTS; Isocitrate dehydrogenase [NADP] cytoplasmic (Homo sapiens), O75874; IDH1-R132H enzyme, NADPH consumption, diaphorase/resazurin fluorescence; Potency, µM (top dose mostly 76.6 µM), for inactives: at the top dose activity change, negative = inhibition, usual class: inhibitors; hit rate 0.093% among 390,000; AID 602179, 2012; further: potency means the concentration at half of the fitted maximal effect; on the % scale 0 is the no-effect control and ±100 the full control effect; nearly all actives have a fitted effect of over 65% in size
#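 IDH1-R132H (0.5 ug/mL dispensed) in pH 7.5 Tris buffer was preincubated 30 min with compound, then given a substrate mix of 0.016 mM NADPH and 2 mM alpha-KG for 80 min at room temperature; remaining NADPH was read by diaphorase/resazurin fluorescence.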
# TrxR1 substrate: qHTS Assay for Substrates of Mammalian Selenoprotein Thioredoxin Reductase 1 (TrxR1): qHTS; Potency, µM (titrated, usually from 114 µM), for the others: at the highest dose activity change, negative = substrate turnover; purified TrxR1 substrate turnover, NADPH consumption readout; hit rate 0.01% among 390,000; further: potency means the concentration at half of the fitted maximal effect; on the % scale 0 is the no-effect control and ±100 the full control effect; nearly all actives have a fitted effect of over 50% in size
# Target sequence (O89049 whole entry, looked up): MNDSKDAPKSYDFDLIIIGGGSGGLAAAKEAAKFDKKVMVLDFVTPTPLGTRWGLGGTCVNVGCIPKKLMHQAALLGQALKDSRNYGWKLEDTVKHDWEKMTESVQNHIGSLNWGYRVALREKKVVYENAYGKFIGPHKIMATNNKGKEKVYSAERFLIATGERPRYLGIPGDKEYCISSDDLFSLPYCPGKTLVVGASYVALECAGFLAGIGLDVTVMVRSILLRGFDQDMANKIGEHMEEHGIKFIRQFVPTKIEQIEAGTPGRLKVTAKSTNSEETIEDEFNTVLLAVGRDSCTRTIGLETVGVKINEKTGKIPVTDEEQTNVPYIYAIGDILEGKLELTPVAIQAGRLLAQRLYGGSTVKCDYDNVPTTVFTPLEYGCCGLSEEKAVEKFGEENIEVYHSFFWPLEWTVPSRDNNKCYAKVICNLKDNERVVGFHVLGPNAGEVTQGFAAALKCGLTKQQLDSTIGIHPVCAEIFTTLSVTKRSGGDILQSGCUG
#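 Rat TrxR1, dispensed at 90 nM, was prereduced with 400 uM NADPH (final) for 5 min at ~22 deg C, then incubated with compound 15 min before 400 uM selenite. A first-read NADPH fluorescence drop versus no-compound background flagged substrates.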
# BRCA1 expr up: qHTS Assay to Identify Small Molecule Activators of BRCA1 Expression | AID 624202, 2012 | hit rate 1.1% among 380,000 | MCF7-BRCA1-FFLuc reporter, luminescence, 48 h; response scale: scaled: vehicle 0%, 10 µM genistein 100% | Potency, µM (series often up to 46.1 µM), for inactives: top-dose activation, usual class: activators; further: potency means the concentration at half of the fitted maximal effect; nearly all actives have a fitted effect of over 80% in size
#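 Using MCF7 cells harboring a BRCA1 firefly luciferase reporter, plated 2 h before compound pinning, the screen measured luminescence after 48 h incubation. Responses were normalized to DMSO and 10 microM genistein, then fitted for concentration-effect.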
# TrxR1 inh: qHTS Assay for Inhibitors of Mammalian Selenoprotein Thioredoxin Reductase 1 (TrxR1): qHTS; AID 588453, 2011; recombinant rTrxR1, NADPH fluorescence consumption, selenite substrate; hit rate 1% among 390,000; Potency, µM (series often up to 114 µM), without a hit: top-dose activity change, negative = inhibition, usual class: inhibitors; Thioredoxin reductase 1, cytoplasmic (Rattus norvegicus), O89049; further: potency means the concentration at half of the fitted maximal effect; on the % scale 0 is the no-effect control and ±100 the full control effect; nearly all actives have a fitted effect of over 65% in size
#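 Rat TrxR1 (90 nM in the dispensed reagent) was pre-reduced with 400 uM NADPH for 5 min at room temperature, then incubated with compound for 15 min. After 400 uM selenite was added, NADPH fluorescence (Ex 340/Em 450 nm) was followed for 8 min.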
# Resorufin autofl: qHTS for Inhibitors of mutant isocitrate dehydrogenase 1 (IDH1): Cherrypicks Autofluorescence Interference; shares compounds with mIDH1 inhibitor; Resorufin detection reagent fluorescence interference, cell-free; inhibition of signal, % at 51.2 µM; 750 tested, under 10 active; AID 623980, 2012;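 further: 0% = wells with normal resorufin and full inhibition = wells lacking resorufin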
# WT IDH1 inh: qHTS for Inhibitors of mutant isocitrate dehydrogenase 1 (IDH1): Cherrypicks in WT IDH1; shares compounds with mIDH1 inhibitor; WT IDH1 enzyme, NADPH diaphorase/resazurin fluorescence; Potency, µM (highest dose often 115 µM), for inactives: top-dose activity change, negative = inhibition, usual class: inhibitors; hit rate 9% among 750; AID 623995, 2012;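 further: potency means the concentration at half of the fitted maximal effect; 0% = full WT IDH1 enzyme control and full inhibition = no enzyme wells; nearly all actives have a fitted effect of over 55% in size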
# mIDH1 confirm: qHTS for Inhibitors of mutant isocitrate dehydrogenase 1 (IDH1): Confirmation of Cherrypicks; shares compounds with mIDH1 inhibitor; IDH1 R132H enzyme, NADPH diaphorase/resazurin fluorescence; Potency, µM (series often up to 76.6 µM), inactives show at the highest dose activity change, negative = inhibition, actives largely listed as inhibitors; hit rate 83% among 750; AID 624002, 2012; further: potency means the concentration at half of the fitted maximal effect; nearly all actives have a fitted effect of over 50% in size
# Active calls of the source: *; ? = inconclusive; nt = no result shown; [ ] = remark or other dose. Compounds with a hit are over-represented: about 2.2% of the library has one in this group of screens. Unless noted, the call rests on the fitted dose curve; in most records, active means well fitted curve in the direction sought with a large enough effect; inconclusive means small, poorly fitted or top-dose-only effect, or another doubt; inactive means no such curve, though single readings can be large; an effect the other way counts as inactive or inconclusive.
SMILES,IL-2 act,Giardia killer,mIDH1 inhibitor,TrxR1 substrate,BRCA1 expr up,TrxR1 inh,Resorufin autofl,WT IDH1 inh,mIDH1 confirm
O=C(c1ccncc1)N1N=C(c2ccc(Br)cc2)CC1c1ccccc1O (configuration not stated),0,3,35µM*,0%[57.1 µM],-73%,25%[57.1 µM],1,2%,16µM*
Cc1ccc(C)c(S(=O)(=O)c2cn(C)c3cc(N4CCCCC4C)c(F)cc3c2=O)c1 (configuration not stated),nt,nt,?,18%,nt,28%,4,3%,16µM*
CCc1nn2c(=O)c(S(=O)(=O)Nc3ccc(Br)cc3F)c(C)nc2s1,nt,nt,7%,2%,nt,5%,nt,nt,nt
Cc1cccc(-n2c(C)cc(C(=O)C(=O)Nc3nncs3)c2C)c1,nt,nt,-13%,-7%,nt,8%,nt,nt,nt
CCOC(=O)c1c(C)oc2ncnc(Nc3ccc(OC)cc3OC)c12,nt,nt,-7%,1%,0%,14%,nt,nt,nt
COc1cccc(C2c3c(-c4ccccc4O)n[nH]c3C(=O)N2Cc2ccco2)c1 (configuration not stated),0,0,52µM*,1%,-33%,6%,0,-5%,40µM*
COc1cccc2cc(C(=O)c3ccccc3)oc12,0,-7,-2%,10%[57.1 µM],45%,8%,nt,nt,nt
CCOc1cc(C(=O)Nc2cc(C)ccn2)cc(OCC)c1OCC,1,6,9%,-8%,-27%,-13%,nt,nt,nt
Cc1cccc2c1c1ccc3c(c1n2C)C(=O)C=CC3=O,-3,9,40µM*,12%[57.1 µM],-22%,?,0,117%,25µM*
CC(=O)c1cccc(NC(=O)c2cc(-c3ccc4c(c3)OCCO4)on2)c1,nt,nt,15%,8%,?,10%,nt,nt,nt
Cc1sc(NC(=O)c2ccco2)c(C(c2cccnc2)N2CCC(C)CC2)c1C (configuration not stated),-3,6,?,12%,-72%,?,-5,1%,?
O=C1C2C3C=CC(C4CC34)C2C(=O)N1/N=C/c1ccc(-c2cccc([N+](=O)[O-])c2)o1 (configuration not stated),-5,0,2%,-14%,-25%,3%[57.1 µM],nt,nt,nt
Cc1ccnc2nc(NC(=O)c3ccccc3Cl)nn12,nt,nt,-6%,-4%,nt,24%,nt,nt,nt
CCOc1cc(/C=C(\C#N)C(=O)Nc2cccc(C(=O)O)c2)cc(Br)c1OC(=O)c1ccc(OC)cc1,0,31,52µM*,-9%,-18%,-8%,8,71µM*,32µM*
CC(NC(=O)c1ccc(Cl)c(Cl)c1)c1ccc(-c2ccccc2)cc1 (configuration not stated),-1,-4,-7%,1%[57.1 µM],-12%,12%[2.29 µM],nt,nt,nt
Cc1ccc2cc(C(c3nnnn3C3CCCC3)N(Cc3ccco3)Cc3cccs3)c(=O)[nH]c2c1 (configuration not stated),-2,-17,2%,2%[57.1 µM],-49%,-19%,nt,nt,nt
CCOc1ccc(-c2cc3nc(C4CCN(C(=O)OC(C)(C)C)CC4)c(C(=O)O)cn3n2)cc1,0,-11,16µM*,21%,-25%,1%,4,79µM*,14µM*
CCc1ccccc1NC(=O)Cn1c(=O)n(Cc2ccco2)c(=O)c2sc3ccccc3c21,nt,nt,-8%,0%,6%,-7%,nt,nt,nt
CCOC(=O)c1cc(-c2cccs2)nc2c1c(C)nn2-c1ccccn1,-5,-9,15µM*,19%[57.1 µM],-50%,28%[57.1 µM],-2,1%,20µM*
Cc1ccc(N2C(=O)CCSC23C(=O)N(Cc2ccccc2)c2ccccc23)cc1 (configuration not stated),nt,nt,?,7%,nt,28%,-5,-17%,45µM*
COc1ccc(Cc2nnc(NC(=O)Nc3ccccc3OC)s2)cc1,1,18,14%,-2%,-23%,4%,nt,nt,nt
CC(C)c1nc(N2CCOCC2)c(C#N)c2c1CCCC2,0,-4,?,47%,-6%,-2%,1,5%,35µM*
CCSc1sccc1C1C(C#N)=C(N)N(c2cccnc2)C2=C1C(=O)CC(C)(C)C2 (configuration not stated),0,4,58µM*,-6%,0%,-15%,-3,-6%,28µM*
CSC1=NC(=O)/C(=C/c2ccc(SC)cc2)S1,-4,-6,35µM*,-2%[57.1 µM],133%,10%[57.1 µM],-3,71µM*,40µM*
CCCCn1c(N)c(N(CC(C)C)C(=O)c2cc(-c3ccco3)nc3ccccc23)c(=O)[nH]c1=O,2,-2,1%,8%,0%,?,nt,nt,nt
Cc1ccc(C(=O)c2cn(Cc3ccc(F)cc3)c3nc(C)ccc3c2=O)cc1,nt,nt,-3%,-12%,-6%,-6%,nt,nt,nt
COc1ccc(OC)c(N=c2ssnc2Cl)c1,2,0,-4%,-11%,-36%,-22%[57.1 µM],nt,nt,nt
COc1ccc(N(C(=O)/C=C\C(=O)Nc2ccc(Cl)cc2)C(C(=O)NCc2ccco2)c2ccc(C)cc2)cc1 (configuration not stated),nt,nt,?,-5%[57.1 µM],nt,-14%[57.1 µM],0,4%,-11%

# Screens (PubChem)
